{"source": "PubChem BioAssay (EPA / NIEHS)", "key": {"[1]": {"test": "ATG_XTT_Cytotoxicity: Cytotoxicity Assessment in the Attagene TRANS-FACTORIAL HepG2 Assay (AID 2283584);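 as to AC50: cells exposed to compound for 24 h before reading; active means loss of viability signal versus DMSO baseline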", "method_in_brief": "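24 h chemical exposure of reporter-transfected HepG2; XTT signal loss vs DMSO indicates cytotoxicity.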"}, "[2]": {"biological_target": "Cellular tumor antigen p53 (Homo sapiens) (UniProt P04637)", "sequence (P04637 whole entry, looked up)": "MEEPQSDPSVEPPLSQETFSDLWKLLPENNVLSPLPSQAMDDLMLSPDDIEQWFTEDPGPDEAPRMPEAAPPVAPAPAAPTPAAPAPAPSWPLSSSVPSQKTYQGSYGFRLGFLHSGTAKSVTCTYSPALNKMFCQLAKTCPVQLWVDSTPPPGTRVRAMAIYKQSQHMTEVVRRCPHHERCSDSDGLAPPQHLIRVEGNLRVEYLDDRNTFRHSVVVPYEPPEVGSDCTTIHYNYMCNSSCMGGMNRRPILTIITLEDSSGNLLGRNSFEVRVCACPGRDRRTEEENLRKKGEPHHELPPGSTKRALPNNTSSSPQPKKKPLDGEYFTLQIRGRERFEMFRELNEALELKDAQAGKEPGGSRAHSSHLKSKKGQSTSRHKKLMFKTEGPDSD", "test": "TOX21_p53_BLA_p2_ratio: Tox21 HCT-116 p53 Agonism Beta-lactamase Assay, Ratio, Phase 2 (AID 2283592)", "method_in_brief": "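DMSO-normalized, positive-direction endpoint derived from the 460 nm/530 nm FRET ratio in HCT116 p53 beta-lactamase reporter cells exposed 16 h at 37C and loaded with CCF4-AM for 2 h.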"}, "[3]": {"biological_target": "Cellular tumor antigen p53 (Homo sapiens) (UniProt P04637)", "test": "TOX21_p53_BLA_p3_ratio: Tox21 HCT-116 p53 Agonism Beta-lactamase Assay, Ratio, Phase 3 (AID 2283596)", "method_in_brief": "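Cells were seeded at 4000/well, rested 5 h at 37C, then dosed with DMSO compound solutions (217-fold dilution) for 16 h. CCF4-AM substrate was loaded for 2 h at room temperature, and the 460/530 nm emission ratio was fitted for gain of signal versus DMSO.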"}, "[4]": {"test": "TOX21_p53_BLA_p2_viability: Viability Assessment in the Tox21 HCT-116 p53 Agonism Beta-lactamase Assay, Phase 2 (AID 2283591);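 also: actives lower the ATP signal meaning cytotoxicity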", "method_in_brief": "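HCT116 p53-bla cells, 4000/well, dosed after 5 h plating (217-fold dilution of DMSO stocks) and incubated 16 h at 37C. Viability taken as cellular ATP by CellTiter-Glo luminescence after 30 min RT; signal loss marks cytotoxicity.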"}, "[5]": {"test": "TOX21_p53_BLA_p3_viability: Viability Assessment in the Tox21 HCT-116 p53 Agonism Beta-lactamase Assay, Phase 3 (AID 2283593);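 also: cells exposed to compound for 16 h before reading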", "method_in_brief": "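HCT116 cells, 4000/well, dosed 5 h after plating by pin transfer (217-fold dilution from DMSO stock) and incubated 16 h at 37C, 5% CO2. Viability read as ATP luminescence with CellTiter-Glo after 30 min at room temperature.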"}}, "note": "“And” between values parts separate entries of the source, which are not always exact repeats. Equal entries are not always repeated. Results filed as inconclusive are left out. A structure can be active in one record and inactive in another. The source made the active and inactive calls. The calls were made as follows: active = hit-call score of the fitted dose curve at least 0.9, where 1 is the maximum; inconclusive = response in the unintended direction; inactive = score below 0.9."}
{"smiles": "Clc1ccc(Nc2nnc(Cc3ccncc3)c3ccccc23)cc1", "values": [{"measurement": "outcome", "setting": "[1]", "value": "inactive"}, {"measurement": "outcome", "setting": "[2]", "value": "inactive"}, {"measurement": "outcome", "setting": "[3]", "value": "inactive"}]}
{"smiles": "Cc1ccc(C(=O)c2ccccc2)cc1", "values": [{"measurement": "outcome", "setting": "[1]", "value": "inactive"}, {"measurement": "outcome", "setting": "[2]", "value": "inactive"}, {"measurement": "outcome", "setting": "[3]", "value": "inactive"}]}
{"smiles": "CC(=O)CC(C)C", "values": [{"measurement": "outcome", "setting": "[1]", "value": "inactive"}, {"measurement": "outcome", "setting": "[4]", "value": "inactive"}, {"measurement": "outcome", "setting": "[2]", "value": "inactive"}, {"measurement": "outcome", "setting": "[3]", "value": "inactive"}]}
{"smiles": "CCC(=O)O", "values": [{"measurement": "outcome", "setting": "[1]", "value": "inactive"}, {"measurement": "outcome", "setting": "[2]", "value": "inactive"}, {"measurement": "outcome", "setting": "[3]", "value": "inactive"}]}
{"smiles": "O=C(O)C(=O)O", "values": [{"measurement": "outcome", "setting": "[1]", "value": "inactive"}, {"measurement": "outcome", "setting": "[2]", "value": "inactive"}, {"measurement": "outcome", "setting": "[3]", "value": "inactive"}]}
{"smiles": "O=C(O)c1cccc(C(=O)O)n1", "values": [{"measurement": "outcome", "setting": "[2]", "value": "inactive"}, {"measurement": "outcome", "setting": "[5]", "value": "inactive"}, {"measurement": "outcome", "setting": "[3]", "value": "inactive"}]}
{"smiles": "CCC1CO1", "note": "(stereo not given)", "values": [{"measurement": "outcome", "setting": "[1]", "value": "inactive"}, {"measurement": "outcome", "setting": "[2]", "value": "inactive"}]}
{"smiles": "C[C@]12CC[C@@H]3c4ccc(O)cc4CC[C@H]3[C@@H]1C[C@@H](O)[C@@H]2O", "values": [{"measurement": "outcome", "setting": "[1]", "value": "inactive"}, {"measurement": "outcome", "setting": "[2]", "value": "inactive"}, {"measurement": "outcome", "setting": "[5]", "value": "inactive"}, {"measurement": "outcome", "setting": "[3]", "value": "inactive"}]}
{"smiles": "CCN(CC)CC", "values": [{"measurement": "outcome", "setting": "[1]", "value": "inactive"}, {"measurement": "outcome", "setting": "[4]", "value": "inactive"}, {"measurement": "outcome", "setting": "[5]", "value": "inactive"}]}
{"smiles": "COc1ccccc1NC(=O)c1cc2ccccc2cc1O", "values": [{"measurement": "outcome", "setting": "[1]", "value": "inactive"}, {"measurement": "outcome", "setting": "[4]", "value": "inactive"}, {"measurement": "AC50", "setting": "[2]", "value": "14 µM (active)"}, {"measurement": "outcome", "setting": "[5]", "value": "inactive"}, {"measurement": "outcome", "setting": "[3]", "value": "inactive"}]}
{"smiles": "Cc1cc(Cc2cc(C)cc(C(C)(C)C)c2O)c(O)c(C(C)(C)C)c1", "values": [{"measurement": "AC50", "setting": "[1]", "value": "74.7 µM (active)"}, {"measurement": "AC50", "setting": "[4]", "value": "10.8 µM (active) and 10.5 µM (active)"}, {"measurement": "AC50", "setting": "[2]", "value": "27.1 µM (active) and 46 µM (active)"}, {"measurement": "AC50", "setting": "[5]", "value": "19.1 µM (active) and 20.2 µM (active)"}, {"measurement": "AC50", "setting": "[3]", "value": "44.8 µM (active) and 57.1 µM (active)"}]}
{"smiles": "CC1=NN(c2ccccc2)C(=O)C1", "values": [{"measurement": "outcome", "setting": "[4]", "value": "inactive"}, {"measurement": "outcome", "setting": "[2]", "value": "inactive"}, {"measurement": "outcome", "setting": "[5]", "value": "inactive"}, {"measurement": "outcome", "setting": "[3]", "value": "inactive"}]}
{"smiles": "CCC(=O)C=Cc1ccc(OC)cc1", "values": [{"measurement": "outcome", "setting": "[2]", "value": "inactive"}, {"measurement": "outcome", "setting": "[5]", "value": "inactive"}, {"measurement": "outcome", "setting": "[3]", "value": "inactive"}]}
{"smiles": "NC(=NCCCCCCN=C(N)/N=C(\\N)Nc1ccc(Cl)cc1)/N=C(\\N)Nc1ccc(Cl)cc1", "values": [{"measurement": "AC50", "setting": "[1]", "value": "31.6 µM (active)"}, {"measurement": "AC50", "setting": "[2]", "value": "59.8 µM (active) [middle of 4 runs]"}, {"measurement": "outcome", "setting": "[2]", "value": "inactive"}, {"measurement": "AC50", "setting": "[3]", "value": "72.6 µM (active) [middle of 4 runs]"}, {"measurement": "outcome", "setting": "[3]", "value": "inactive"}]}
